HTR5A inv ctr: counter-screen for OPRM1-OPRD1 inverse agonists: human HTR5A inverse agonism. AID 504634. 0.083% of 340,000 active. inhibition, % at 9.3 µM. HTR5A cell line, luminescence; in the data active = inhibition mostly above about 23%, no sharp cut-off; inactive = mostly below about 18%
Target sequence (P47898 whole entry, looked up): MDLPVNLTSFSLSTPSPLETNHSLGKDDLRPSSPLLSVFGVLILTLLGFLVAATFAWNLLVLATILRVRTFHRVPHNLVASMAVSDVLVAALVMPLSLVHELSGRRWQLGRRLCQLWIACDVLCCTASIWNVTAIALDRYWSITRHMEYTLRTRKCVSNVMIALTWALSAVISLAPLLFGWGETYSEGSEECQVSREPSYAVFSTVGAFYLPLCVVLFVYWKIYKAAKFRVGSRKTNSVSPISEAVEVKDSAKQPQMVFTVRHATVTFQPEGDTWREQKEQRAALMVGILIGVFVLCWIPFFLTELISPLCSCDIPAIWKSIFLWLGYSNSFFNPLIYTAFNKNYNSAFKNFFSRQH
OPRM1-OPRD1 ag: OPRM1-OPRD1 heterodimerization agonism; P35372+P41143; cells, luminescence; activation, % at 9.3 µM; AID 504326; 0.3% of 340,000 active; in the data active = activation above about 18%
OPRM1-OPRD1 inv: mu-delta opioid heterodimer inverse agonism; cell-based MOR-DOR heterodimer luminescence; AID 504357; 0.21% of 340,000 active; inhibition, % at 9.3 µM; in the data active = inhibition above about 22%, passing the limit was not always enough
HTR5A ag: activates human HTR5A in OPRM1-OPRD1 agonist counter-screen. P47898. HTR5A agonist assay, luminescence, cell-based. activation, % at 9.3 µM. 0.61% of 340,000 active; in the data active = activation mostly above about 9.5%, no sharp cut-off; inactive = mostly below about 7.6%
Hits are given with their value; – = inactive. Shown are actives, neighbours in structure and some others; about 1.1% of the full set was active somewhere.

SMILES	HTR5A inv ctr	OPRM1-OPRD1 ag	OPRM1-OPRD1 inv	HTR5A ag
CCOc1ccc(NC(=O)c2[nH]c(C)c(C(C)=O)c2C)cc1	–	–	–	–
COc1ccc(CN2c3c(Br)cccc3C(=O)CS2(=O)=O)cc1	17	–	–	–
Cc1ccccc1/C(N)=N/OC(=O)c1cccs1	–	–	–	12
Cc1cc(/C=C2\SC(=S)N(C)C2=O)c(C)n1-c1ccccc1O	–	–	–	–
Cc1ccc(NC(=O)C2C3C=CC4(O3)C2C(=O)N(CCCN2CCCC2)C4C(=O)NC2CCCCC2)cc1Cl (stereo not drawn)	–	–	–	–
CC(C)N=C(NC#N)SCC(=O)NC(C)(C)C	–	–	–	–
O=C1c2cccc3cccc(c23)C(=O)N1c1ccc(O)cc1	–	–	–	–
COc1ccc(-c2sc3ccccc3c2-c2ccc(OCCN(C)C)cc2)cc1	–	–	–	14
O=C(NNC(=S)Nc1ccc(Br)cc1)c1ccccc1	–	–	–	–
OC(CNCC1COc2ccccc2O1)COc1ccc(Cl)cc1 (stereo not drawn)	–	–	–	9.6
CCN(CC(=O)Nc1ccccc1C(F)(F)F)C(=O)c1ccccc1OCc1ccc(F)cc1	–	–	–	–
O=C(Nc1cccnc1)c1ccc([N+](=O)[O-])s1	–	–	–	–
CCOCCCNC(=O)/C(C#N)=C/c1ccc(Cl)c([N+](=O)[O-])c1	–	–	–	–
CC1CCN(CCCNC(=O)c2cc3c(s2)-c2ccccc2OC3)CC1	–	–	–	–
O=C(CCNC(=O)c1ccco1)NC(Cc1c[nH]c2ccccc12)C(=O)O (stereo not drawn)	–	–	–	–
O=C(NCCCN1CCCC1=O)C1CCN(S(=O)(=O)c2ccc(Cl)cc2)CC1	–	–	–	–
CCN(c1ccccc1)S(=O)(=O)c1ccc2c(c1)CC(C)N2C(=O)C1CC1 (stereo not drawn)	–	–	–	–
CCCCCCCCCCCCCCCC[N+](C)(C)Cc1ccc(F)cc1	–	–	–	11
Cc1ccc(S(=O)(=O)Nc2cccc(C(=O)N3CCN(c4ccccc4O)CC3)c2)cc1F	–	–	–	–
COc1ccc(C(=O)COC(=O)/C=C/c2ccco2)cc1F	–	–	–	–
CCCCCn1cnnc1SCC(=O)c1c(N)n(C2CC2)c(=O)[nH]c1=O	–	–	–	–
CCN(c1ccccc1)S(=O)(=O)c1ccc(C(=O)Nc2cc(C)ccn2)cc1	–	–	–	–
COc1cccc(OCC(=O)N2CCCc3ccccc32)c1	–	–	–	10
Cc1cc(C)c(S(=O)(=O)N2CCCOC2CNC(=O)C(=O)NCCc2c[nH]c3ccccc23)c(C)c1 (stereo not drawn)	–	–	–	12
CSc1cccc(N=C2C(=O)Nc3ccccc32)c1	–	–	52	–
SMILES	HTR5A inv ctr	OPRM1-OPRD1 ag	OPRM1-OPRD1 inv	HTR5A ag
c1ccc(-c2csc(Nc3ncccn3)n2)cc1	–	–	–	–
O=C(N/N=C/c1sc(=O)n(Cc2ccc(Br)cc2)c1Cl)c1ccco1	–	26.9	–	26.4
CC(C)Cn1c(N)c(C(=O)NCC2CCCO2)c2nc3ccccc3nc21 (stereo not drawn)	–	–	44	–
OCCN(CCO)c1ccc(C(c2ccc(Cl)cc2)c2ccc(N(CCO)CCO)cc2Cl)c(Cl)c1	–	–	–	–
CN1CCN(C(=S)SCc2nc(N)nc(Nc3ccc(F)cc3)n2)CC1	–	–	–	11
O=C(OCC(=O)N1CCCCC1)c1c[nH]c2ccccc12	–	–	–	–
O=[n+]1cc(-c2ccccc2)n([O-])c2c1CCCCC2	–	–	–	11
CSc1ncccc1C(=O)Nc1cccc(S(=O)(=O)N(C)c2ccccc2)c1	–	–	–	–
O=C(Nc1ccc(-c2nc3ccccc3[nH]2)cc1)c1ccc2c(c1)OCO2	–	–	–	13
Cc1c(OCC(=O)NCc2ccncc2)ccc2c3c(c(=O)oc12)CCC3	–	–	–	12
CCC(C)[C@@H](NC(=O)OC(C)(C)C)c1nnc(S(=O)(=O)Cc2cccc(C)c2)o1 (stereo partly drawn)	–	–	–	14
COc1ccc(S(=O)(=O)N2CCN(C(=O)c3cc(C)nc4ccccc34)CC2)cc1OC	–	–	–	–
Cc1cccc(NC(=O)c2ccc(OCc3c(C)noc3C)cc2)n1	–	–	–	–
COc1ccc(C(=O)SC2=NCCS2)cc1	–	–	–	12
Cc1ccc(CNC(=O)C2CCC(=O)N(CC3CCCCC3)C2)o1 (stereo not drawn)	–	–	–	–

From PubChem
